PubChem BioAssay AID1903 (Southern Research Specialized Biocontainment Screening …, 2009)
Where “and” joins values, the source holds several entries; their conditions need not be identical. Identical values can stand only once. Out of some 310,000 compounds screened, about 1,200 (0.39%) were called active. How the calls were made is not given here. Only a sample is shown. Results with a measured potency or affinity are listed apart.

What follows are molecules tested against Large T antigen (Simian virus 40) (UniProt P03070) (assay: SV40 large T antigen inhibitors, biochemical (AID 1903)). Conditions: SV40 large T antigen ATPase/helicase inhibition assay; at 20 µM; active compounds read high.
Sequence of Large T antigen (Simian virus 40) (P03070 whole entry, looked up): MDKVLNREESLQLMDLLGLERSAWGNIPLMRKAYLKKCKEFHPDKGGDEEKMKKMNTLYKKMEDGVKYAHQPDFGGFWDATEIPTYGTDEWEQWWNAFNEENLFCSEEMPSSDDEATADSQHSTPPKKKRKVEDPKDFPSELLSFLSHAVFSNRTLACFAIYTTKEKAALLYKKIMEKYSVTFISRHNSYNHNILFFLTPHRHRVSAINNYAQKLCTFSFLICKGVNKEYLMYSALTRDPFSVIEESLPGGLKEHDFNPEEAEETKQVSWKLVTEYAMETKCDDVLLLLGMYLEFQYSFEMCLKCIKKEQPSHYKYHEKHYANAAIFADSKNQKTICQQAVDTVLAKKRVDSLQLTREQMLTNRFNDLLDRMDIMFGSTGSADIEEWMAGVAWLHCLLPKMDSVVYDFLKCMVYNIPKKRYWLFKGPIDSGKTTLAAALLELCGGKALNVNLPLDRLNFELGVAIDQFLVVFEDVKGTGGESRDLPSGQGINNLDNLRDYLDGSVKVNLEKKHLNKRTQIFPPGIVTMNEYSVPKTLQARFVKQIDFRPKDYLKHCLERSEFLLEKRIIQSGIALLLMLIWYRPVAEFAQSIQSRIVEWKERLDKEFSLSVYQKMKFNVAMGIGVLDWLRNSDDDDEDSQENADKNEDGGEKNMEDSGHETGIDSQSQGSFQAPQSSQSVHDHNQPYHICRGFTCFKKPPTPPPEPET

inhibition, inactive:
COc1cc(/C=N/NC(=O)c2cccc([N+](=O)[O-])c2)cc(OC)c1O 20.1%
COc1ccc(/C=N/NC(=O)c2nnn(-c3nonc3N)c2-c2cccs2)cc1OC 7.55%
COc1cc(/C=N/NC(=S)Nc2cccc(C(=O)O)c2)cc(OC)c1OC 5.01%
CCCOc1ccc(/C=N/NC(=O)c2nnn(-c3nonc3N)c2-c2cccs2)cc1OC 10.3%
COc1ccc(/C=N/NC(=S)Nc2cccc(C(=O)O)c2)cc1OC 19.3%
COc1cccc(/C=N/NC(=O)c2cccs2)c1 -1.95%
O=C(CNC(=O)c1cccc(F)c1)N/N=C/c1cccc([N+](=O)[O-])c1 16.8%
COc1cc(/C=N/NC(=O)c2cccs2)ccc1OCc1ccccc1 -0.01%
COc1cc(OC)c(C(=O)NCC2CCCO2)cc1OC (configuration not stated) -5.36%
CS(=O)(=O)N1CCCC(C(=O)Nc2ccccc2F)C1 (configuration not stated) 1.68%
O=C(O)c1cccc(NC(=O)c2ccccc2NC(=O)c2ccccc2F)c1 9%
Cc1ccc(NC(=O)CN(C)CC(=O)Nc2ccccc2C#N)cc1 8.84%
CC(Oc1ccc(Br)cc1)C(=O)O/N=C(\N)c1ccncc1 (configuration not stated) 2.31%
COc1cccc(C(=O)C2CCCN(Cc3cn(C)nc3-c3ccccc3)C2)c1 (configuration not stated) -3.2%
COc1cc2[nH]c(-c3cccc(F)c3)cc(=O)c2cc1OC 16.1%
CN(CC(=O)Nc1ccc(S(N)(=O)=O)cc1)Cc1ccccc1F 4.84%
COc1ccc(/C=N/NC(=O)c2cnccn2)cc1O 26.2%
COc1ccc(/C=N/NC(=O)c2cccc([N+](=O)[O-])c2)cc1O 29.7%
COc1cc(/C=N/NC(=O)c2ccccc2O)ccc1OCC(=O)Nc1ccccc1 13.3%
COc1cc(/C=N/NC(=O)c2cnccn2)cc(OC)c1OC -1.61%
COc1ccc(/C=N/NC(=O)C2COc3ccccc3O2)cc1OC (configuration not stated) -1.14%
COc1ccc(/C=N/NC(=O)c2cccc([N+](=O)[O-])c2)cc1OC 22.1%
COc1cc(/C=N\NC(=O)C2COc3ccccc3O2)cc(OC)c1O (configuration not stated) 37.5%
O=C(CC1SC(=O)NC1=O)Oc1ccc(/C=N/NC(=O)c2ccccc2O)cc1 (configuration not stated) 48.3%
N#CCc1c(C#N)c(N)nc(N2CCOCC2)c1C#N 5.53%
CN(Cc1ccccc1)S(=O)(=O)c1ccc(NC(=O)c2ccccc2C(=O)O)cc1 4.64%
Cc1ccc(Cn2cnc3sc4c(c3c2=O)CCC4)c(C)c1 9.2%
O=C(N/N=C\C=C\c1ccc2c(c1)OCO2)C1COc2cc3ccccc3cc2O1 (configuration not stated) 7.25%
COc1ccc(C(=O)Nc2cc(C)on2)cc1OC 4.7%
O=C(O)c1sccc1Oc1ccc(NS(=O)(=O)c2ccccc2)cc1 9.58%
O=C(OCc1nc2ccccc2[n+]([O-])c1C(=O)c1ccccc1)c1cccs1 8.13%
COc1cc(/C=N/NC(=O)c2cc[n+]([O-])cc2)ccc1O 27.9%
COc1cc(/C=N/NC(=O)c2cc(C3CC3)[nH]n2)cc(OC)c1OC 8.67%
COc1ccc(/C=N/NC(=O)c2cc(C3CC3)[nH]n2)cc1OC 11.7%
CCOc1ccc(/C=N/N(C)c2ccccc2)cc1OC 3.32%
COc1cc(/C=N/NC(=O)c2c(-c3ccccc3)noc2C)cc(OC)c1OC 0.27%
COc1cc(/C=N/N(c2ccccc2)c2ccccc2)ccc1O 18.7%
COc1cc(C(=O)N/N=C/c2ccc(OC(=O)c3ccccc3)c(OC)c2)ccc1O 23.2%
CCOc1cc(/C=N/NC(=O)c2c(-c3ccccc3)noc2C)ccc1O 34.1%
Cc1c(NS(=O)(=O)c2ccc(Br)s2)c(=O)n(-c2ccccc2)n1C 3.2%
O=C(NCCc1ccco1)c1cc(COc2cccc(C(F)(F)F)c2)on1 29.7%
CCc1ccc(CN2CCC(n3nccc3NC(=O)Cc3ccccc3)CC2)o1 13.5%
Cc1ccc(N(CC(=O)N/N=C/c2cccc(Br)c2)S(C)(=O)=O)cc1 9.07%
CC(C)(C)c1cc(C(=O)N/N=C/c2ccc(F)cc2)n(-c2ccccc2)n1 -0.35%
Cc1ccc(/C=N/NC(=O)c2nc3nc(C)cc(C)n3n2)cc1 22.5%
CC(C)(C)c1cc(C(=O)N/N=C/c2ccccc2O)n(-c2ccccc2)n1 19.8%
CCOc1cc(/C=N\NC(=O)c2c(C)nc3ccccn23)ccc1O 35%
Cc1cc(C)n2nc(C(=O)N/N=C/c3ccc(Cl)cc3)nc2n1 6.6%
COc1cc(/C=N/NC(=O)c2cccc(C(=O)N/N=C/c3ccc(O)c(OC)c3)n2)ccc1O -2.1%
COc1cc(/C=N/NC(=O)c2cc3ccccc3[nH]2)ccc1O 27.5%
COc1ccc(OC)c(/C=N\NC(=O)c2c(C)nc3cc(C)ccn23)c1 11.2%
COc1ccc(S(=O)(=O)N2CCCC(C(=O)NCCC(C)C)C2)cc1 (configuration not stated) 5.62%
Cc1cccc(NC(=O)c2cc(-c3cc(C)c(C)cc3O)n[nH]2)c1 4.66%
CCOC(=O)Cc1c(C)nc(SC)[nH]c1=O 1.67%
Cc1nn(C)c(Oc2ccccc2)c1CCNC(=O)CCl -0.24%
COc1cccc(OC)c1C(=O)Nc1ccc(S(=O)(=O)Nc2cc(C)nc(C)n2)cc1 20.7%
COc1ccc(N(CC(=O)NCc2ccncc2)S(=O)(=O)c2ccccc2[N+](=O)[O-])c(OC)c1 2.38%
COc1cc(/C=N/NC(=O)c2ccc3nc[nH]c3c2)cc(OC)c1OC 8.71%
COc1ccc(/C=N/NC(=O)c2ccc3nc[nH]c3c2)cc1OC 3.44%
COCCSc1nc2c(c(=O)[nH]c(=O)n2C)n1CCCc1ccccc1 3.03%
Cc1noc(C)c1COC(=O)c1cccnc1SCC(=O)Nc1ccc2c(c1)OCO2 2.06%
Cc1ccccc1Cn1cnc2c(NS(C)(=O)=O)c(C)c(C)cc21 0.14%
Cc1c(Cl)cccc1N=C(N)N=C(N)N 13.8%
NC(N)=N/N=C/c1c(Cl)cccc1Cl 21.2% and 9.2%
O=C1Nc2ccccc2/C1=N/N=C/c1cccc(O)c1 13.2%
COc1ccc(O)c(/C=N/N=C2/C(=O)Nc3ccccc32)c1 12.5%
COc1ccc(OC)c(N=C2C(=O)Nc3ccccc32)c1 4.71%
COc1cc(/C=N/N=C(/C(=O)c2ccccc2)c2ccccc2)cc(OC)c1O 15.6%
Cc1ccsc1/C=N/N=C1\C(=O)Nc2ccccc21 -4.81%
COc1cc(/C=N/N=C2/NC(=O)C(c3ccccc3)S2)ccc1O (configuration not stated) 30.9%
COC(=O)c1ccc(S(=O)(=O)N2C3CCC2CC(NC(=O)C2CC2)C3)cc1 (configuration not stated) -2.31%
CCCCN(CCCC)CCCNC(=O)C12CN(Cc3ccccc3)CC1C(c1cccc([N+](=O)[O-])c1)=NO2 (configuration not stated) 6.72%
Cc1cc(NCc2ccccc2)n2ncc(-c3ccccc3)c2n1 3.96%
CC(=O)OC[C@H]1O[C@@H](O/N=C/C[C@@H]2C=C[C@H](OC(C)=O)[C@@H](COC(C)=O)O2)[C@H](OC(C)=O)[C@@H](OC(C)=O)[C@@H]1OC(C)=O 7.46%
Cc1cc(NC(=O)C(C)SCC(=O)Nc2ccc(SC(F)F)cc2)no1 (configuration not stated) 15.7%
Cc1ccc(C(=O)Cc2cc3ccccc3oc2=O)c(C)c1 9.25%
O=S(=O)(O)c1cc(O)ccc1O 25.8%
Oc1ccc(-c2nc3ccccc3s2)c(O)c1 21%
O=C(Cc1ccccc1)NCc1cccnc1 5.27%
CC(OC(=O)Cc1n[nH]c(=O)c2ccccc12)C(=O)Nc1cccc([N+](=O)[O-])c1 (configuration not stated) 8.17%
COC(=O)c1cc(NS(=O)(=O)c2ccc(Cl)c(N3C(=O)c4ccc(C(=O)O)cc4C3=O)c2)cc(C(=O)OC)c1 11.3%
CCN1C(=O)C2(C(C(=O)c3cc4ccccc4o3)=C(O)C(=O)N2CCCN2CCOCC2)c2ccccc21 (configuration not stated) 16.1%
CCN1C(=O)C2(C(C(=O)c3ccc(C)o3)=C(O)C(=O)N2CCCN(C)C)c2ccccc21 (configuration not stated) 27.5%
CCC(=O)Nc1ccc(C(=O)NNC(=O)c2cccc(C)c2)cc1 5.14%
COc1cc(/C=C/c2ccc3cccc(O)c3n2)c(Br)cc1O 0.04%
COc1cccc2c1-c1c(O)cccc1C2=O 9.33%
O=C(CSc1nnc(-c2cccnc2)n1-c1ccccc1)Nc1ccc2c(c1)OCO2 18.3%
N#Cc1ccsc1NC(=O)CN1C(=O)NC2(CCCC2)C1=O 13.3%
CCCOc1ccc(N2C(=O)CC(NCC#N)C2=O)cc1 (configuration not stated) 3.6%
Nc1c(-c2ccc(Cl)cc2)cnn1-c1cc(C(F)(F)F)cc(C(F)(F)F)c1 10.5%
Oc1ccccc1C1=Nc2ccccc2N=C(c2cccs2)C1 12.3%
O=C(O)C1CC(c2ccccc2)=Nc2ccccc2S1 (configuration not stated) 19.3%
